Hits are enriched below; roughly 2.5% of the tested compounds scored in any of these assays.
MLL AF4-AF9 inh: inhibitors of AF4 peptide binding to AF9, primary screen, biochemical, AlphaScreen, biotin-AF4 peptide, FLAG-AF9, single point; inhibition, % at 10 µM; 350,000 tested, 0.47% active;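 active = every replicate reaching a set inhibition limit, whatever the replicate mean, cut at about 25% in these data; inconclusive = mean inhibition reaches that limit but some replicates miss it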;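 also: 0% = plate neutral control median and 100% = total signal loss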
NSD2 HMT inh: NSD2 histone methyltransferase inhibitors, primary screen, biochemical, AlphaScreen, single concentration, set 2 | Histone-lysine N-methyltransferase NSD2 (Homo sapiens), O96028 | AID 743445, 2014 | 310,000 tested, 0.54% active | inhibition, % at 12.5 µM | NSD2 peptide methylation, 120 min; in the data active = inhibition above about 50%
Target sequence (O96028 whole entry, looked up): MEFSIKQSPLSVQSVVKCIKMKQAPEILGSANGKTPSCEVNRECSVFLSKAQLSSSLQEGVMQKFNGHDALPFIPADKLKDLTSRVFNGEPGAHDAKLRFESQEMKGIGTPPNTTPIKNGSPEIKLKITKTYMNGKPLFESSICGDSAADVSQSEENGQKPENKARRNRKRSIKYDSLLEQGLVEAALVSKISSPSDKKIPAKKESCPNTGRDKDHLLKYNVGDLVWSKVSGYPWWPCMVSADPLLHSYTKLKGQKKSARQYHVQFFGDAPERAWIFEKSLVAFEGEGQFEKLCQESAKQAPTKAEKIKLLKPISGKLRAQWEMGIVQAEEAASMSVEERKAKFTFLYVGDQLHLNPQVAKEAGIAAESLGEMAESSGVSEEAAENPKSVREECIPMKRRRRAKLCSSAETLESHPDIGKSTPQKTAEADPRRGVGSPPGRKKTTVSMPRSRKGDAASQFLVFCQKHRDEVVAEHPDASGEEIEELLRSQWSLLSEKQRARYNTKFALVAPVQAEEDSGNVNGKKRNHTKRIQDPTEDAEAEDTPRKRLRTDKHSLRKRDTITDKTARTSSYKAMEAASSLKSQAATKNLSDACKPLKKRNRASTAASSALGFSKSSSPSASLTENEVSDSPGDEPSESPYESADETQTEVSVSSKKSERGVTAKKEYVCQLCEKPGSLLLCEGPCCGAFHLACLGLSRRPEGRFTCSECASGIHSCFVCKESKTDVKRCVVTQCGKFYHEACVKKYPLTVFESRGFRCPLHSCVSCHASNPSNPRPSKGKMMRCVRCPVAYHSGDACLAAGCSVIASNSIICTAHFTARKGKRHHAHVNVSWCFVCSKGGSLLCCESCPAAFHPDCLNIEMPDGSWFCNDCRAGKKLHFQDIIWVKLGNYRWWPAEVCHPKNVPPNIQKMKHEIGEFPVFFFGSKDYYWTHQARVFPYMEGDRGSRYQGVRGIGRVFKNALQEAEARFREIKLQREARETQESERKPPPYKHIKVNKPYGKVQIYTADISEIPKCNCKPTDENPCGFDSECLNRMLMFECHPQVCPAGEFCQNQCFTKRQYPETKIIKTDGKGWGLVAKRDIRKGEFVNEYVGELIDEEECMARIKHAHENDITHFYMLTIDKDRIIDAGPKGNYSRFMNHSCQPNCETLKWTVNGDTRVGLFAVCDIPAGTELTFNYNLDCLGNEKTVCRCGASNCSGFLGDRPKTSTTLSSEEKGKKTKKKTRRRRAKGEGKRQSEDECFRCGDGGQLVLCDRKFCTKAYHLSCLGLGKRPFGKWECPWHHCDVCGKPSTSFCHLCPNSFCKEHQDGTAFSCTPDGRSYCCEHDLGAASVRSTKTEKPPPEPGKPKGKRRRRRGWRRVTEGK
Casp6 inh: human caspase-6 inhibitors, primary screen, biochemical, VEID-R110 fluorescence, single point, set 2; purified caspase-6, Z-VEID-R110 cleavage fluorescence; P55212; inhibition, % at 12.5 µM; 350,000 tested, 0.53% active;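 active = mean inhibition across replicates at least about 35%, with every replicate also reaching that limit, limit read from the data; inconclusive = only one of the two criteria met; inactive = neither criterion met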;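 also: 0% = median of neutral control wells and 100% = no fluorescence left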
RAD52 inh: RAD52 DNA annealing inhibitors, primary screen, biochemical, FRET, single point, set 2 | DNA repair protein RAD52 homolog (Homo sapiens), P43351 | recombinant RAD52 DNA annealing, FRET fluorescence | inhibition, % at 18.7 µM | 360,000 tested, 0.46% active;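 active = every replicate showing at least 50% inhibition; inconclusive = mean inhibition at least 50% but not in every replicate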
rRNA inh HTS: reduced GFP signal of wild-type E. coli, primary screen, bacterial rRNA inhibitor project, GFP/RFP fluorescence, OD600, single point; GFP signal change (wild-type ribosome), % (test concentration not listed); 350,000 tested, 1.6% active; E. coli WT GFP vs humanized-ribosome RFP mutants, 24 h; active compounds read low; DMSO median 0, no signal -100;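 active = significant combined selectivity score with lowered wild-type GFP, culture density cut under 30%, mutant RFP and density less affected; inactive = any of these conditions unmet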
* marks the source's active call; other numbers are inactive results; i = inactive; ? = inconclusive; . = no result shown; ! = a repeat was not active.

SMILES	MLL AF4-AF9 inh	NSD2 HMT inh	Casp6 inh	RAD52 inh	rRNA inh HTS
O=C(Nc1ccc(F)cc1)N1CCCCN2[C@H](CO)[C@H](c3ccc(-c4ccccc4F)cc3)[C@H]2C1	11	.	-1	60*	.
Cc1ccc(/C(N)=N/OC(=O)c2ccc3ccccc3c2)cc1	0	-1	55*	-1	.
N#CC(C(=S)Nc1ccccc1)c1nc2ccccc2[nH]1 (centres undefined)	-3	2	0	-23	-38*
Cc1nn(-c2cccc(Cl)c2)c2nc(-c3ccco3)cc(C(=O)O)c12	.	26	.	.	.
COc1ccc(-c2ccc(C3[C@@H]4CN(S(=O)(=O)c5cccc(C)c5)C[C@H]3N4)cc2)cc1 (some centres undefined)	-4	.	4	71*!	1
O=Cc1[nH]c2ccccc2c1N(C(=O)CCl)c1ccc([N+](=O)[O-])cc1	6	16	4	-3	-55*
Cc1noc(C)c1S(=O)(=O)Nc1ccc2c(c1)C(=O)N([C@@H](C)CO)C[C@@H](C)[C@@H](CN(C)C(=O)Nc1cccc3ccccc13)O2	-1	.	4	3	0
CC(C)C(=O)C1=Cc2cccc([N+](=O)[O-])c2OC1N1CCOCC1 (centres undefined)	0	2	37*	-17	.
COc1ccc(C#Cc2ccc3c(c2)[C@@H]2[C@@H](CCN2S(=O)(=O)c2cccc(OC)c2)[C@@H](CO)N3C)cc1	0	.	1	67*	-1
CCCNC(=O)N[C@@H]1CC[C@@H](CCn2cc(C3CCCCC3)nn2)O[C@@H]1CO	-15	.	1	-9	-1
N=C1/C(=C\c2coc3ccc(O)cc3c2=O)C(=O)N=C2SC=CN12	?	35	42*	i	0
COc1ccc(NC(=O)N2CCCCN3[C@H](CO)[C@@H](c4ccc(C5=CCCC5)cc4)[C@H]3C2)cc1	12	.	-1	65*	.
COC(=O)[C@H](Cc1ccccc1)NC(=O)N1CCCCCC1	1	-3	-5	-7	3
O=C(NCC(F)(F)F)[C@H]1[C@H](CO)[C@H]2Cn3c(cccc3=O)[C@H]2N1C(=O)C1CCC1	-2	.	2	-20	-1
C[C@@H]1CN([C@@H](C)CO)C(=O)c2cc(-c3ccccc3)cnc2O[C@@H]1CN(C)Cc1ccc(C(=O)O)cc1	-8	.	-4	10	-1
O=C1c2ccccc2C(c2nnnn2Cc2ccccc2)N1Cc1ccc(F)cc1 (centres undefined)	-3	.	2	-13	-13
CO[C@H]1CN(C)C(=O)c2ccc(NC(=O)C3CC3)cc2OC[C@H](C)NC[C@H]1C	-3	.	1	-4	2
C[C@H]1CNC(=O)c2c(C(=O)Nc3ccc(CNC(=O)OC(C)(C)C)cc3)ncn21	2	.	-3	-12	-25*
COc1ccc2c(c1)CCc1c(C(=O)N(C)c3ccccc3)noc1-2	0	.	11	-24	-43*
O=[N+]([O-])c1ccccc1/C=N/Nc1nc(N2CCCC2)nc(N2CCCC2)n1	1	4	3	10	-12*
O=c1[nH]c2c(cnn2-c2ccc(Cl)cc2)c(=O)n1-c1cccc(Cl)c1	-3	1	-1	-13	-35*
COc1ccc(NS(=O)(=O)c2ccc(Cl)c(NC(=O)c3ccccc3F)c2)cc1	-11	0	2	-10	-13*
O=C(Nc1ccccc1)N1C[C@@H]2N[C@H](C1)C2c1ccc(-c2ccccc2)cc1 (some centres undefined)	5	.	3	27	-3
Cc1cc(OCCCC(=O)Nc2cccc(-n3cnnn3)c2)ccc1Cl	-3	-4	0	-10	-34*
COc1ccc(CCNC(=O)c2c(C)noc2C)cc1	1	1	50*	-4	4
COC(=O)c1ccc(N2NC(=O)/C(=C/c3ccc(-c4ccc(Cl)c(C(=O)O)c4)o3)C2=O)cc1	1	-2	58*	20	15

Source: PubChem BioAssay
